Measurements taken from PubChem BioAssay (NCI).
The panel holds about 79,000 compounds, 15% with a hit somewhere; the sample as a whole holds those more often. Cut-off read from the data, not from the text of the source: active = growth inhibition above about 70%; inactive = the rest. Where a SMILES comes first, the peptide text is derived from it. [ ]: non-standard residue; d: D form. Ac5c = NC1(C(=O)O)CCCC1

Assays:
[1] = NCI Yeast Anticancer Drug Screen. Data for the rad50 strain (AID 155);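 note: 0% = growth of vehicle-only cultures of the same strain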; conditions: S. cerevisiae rad50 strain growth inhibition; at 50.0 µM; active compounds read high
Procedure, shortened: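 Cells are treated with compound, grown, and their growth is then scored against vehicle-only cultures of the same repair-deficient yeast strain.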

[2] = NCI Yeast Anticancer Drug Screen. Data for the mec2-1 strain (AID 157); conditions: S. cerevisiae mec2-1 strain, at 50.0 µM, active compounds read high
Procedure, shortened: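 Mutant yeast (mec2-1) grown with compound; growth inhibition relative to vehicle control reported.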

[3] = NCI Yeast Anticancer Drug Screen. Data for the sgs1 mgt1 strain (AID 161);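 note: 0% = growth of cultures given vehicle only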; conditions: S. cerevisiae sgs1 mgt1 strain, at 50.0 µM, active compounds read high
Procedure, shortened: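 Percent growth inhibition was derived by comparing compound-exposed mutant yeast with vehicle-exposed cultures. The strain carries alterations in DNA damage repair.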

[4] = NCI Yeast Anticancer Drug Screen. Data for the cln2 rad14 strain (AID 165);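 note: 0% = growth equal to vehicle treated cultures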; conditions: S. cerevisiae cln2 rad14 strain, at 50.0 µM, active compounds read high
Procedure, shortened: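 Readout is yeast growth inhibition versus vehicle-treated controls, using a strain with cln2 and rad14 alterations exposed to compound.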

[5] = NCI Yeast Anticancer Drug Screen. Data for the bub3 strain (AID 167); conditions: S. cerevisiae bub3 mutant strain, at 50.0 µM, active compounds read high
Procedure, shortened: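 Part of a panel of yeast mutants defective in DNA damage repair or cell cycle regulation. Each strain is grown with compound, and inhibition is calculated relative to solvent-treated cultures.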

[6] = NCI Yeast Anticancer Drug Screen. Data for the mlh1 rad18 strain (AID 175); conditions: S. cerevisiae mlh1 rad18 strain growth inhibition; at 50.0 µM; active compounds read high
Procedure, shortened: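 Genetically defined yeast (DNA repair-deficient) exposed to compounds; growth inhibition determined relative to vehicle.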

Measured: growth inhibition

C=CC1=C(C)C2=NC1=CC1=NC(=CC3=C(C)C4=C(O)[C@H](C(=O)OC)C(=C5NC(=C2)[C@@H](C)[C@@H]5CCC(=O)O)C4=N3)C(CC)=C1C
inactive: [1] 1.65% | [2] 8.1% | [3] 31.2% | [4] 28.1% | [5] 21.1% | [6] 5.9%

Cc1ccc2oc(=O)cc(CC(=O)O)c2c1
inactive: [1] -6% | [2] -8.3% | [3] -10.4% | [4] 12.1% | [5] -10.7% | [6] -7.9%

CC(C)C(NC(=O)OC(C)(C)C)C(=O)O (stereo not given)
inactive: [1] -11.3% | [2] 1.2% | [3] 14.7% | [4] -66.3% | [5] 9.45% | [6] -6.9%

O=C1CC2(CCc3ccccc32)C(=O)N1CN1CCN(c2ccccn2)CC1 (stereo not given)
inactive: [1] 0.55% | [2] 3.5% | [3] -10% | [4] -9.15% | [5] -1.9% | [6] 18.1%

O=[N+]([O-])c1ccccc1C(Nc1nncs1)Nc1nncs1
inactive: [1] 17.3% | [2] 22.5% | [3] 41.5% | [4] -6.05% | [5] -3.3% | [6] 2.3%

Cc1ccc(OCC2OC(n3cnc4c(Cl)nc(N)nc43)CC2Oc2ccc(C)cc2)cc1 (stereo not given)
inactive: [1] 2.3% | [2] -11% | [3] 13.4% | [4] 14.6% | [5] 2.4% | [6] -13.2%

COC(=O)C1(NC(=O)C(C)NC(=O)C(CCCCN)NC(=O)C(CC(C)C)NC(C)=O)CCCC1 (stereo not given) (Ac-LKA[Ac5c]-OMe; configuration not given here)
inactive: [1] 3.1% | [2] 4.7% | [3] 13.8% | [4] -6.25% | [5] -7.8% | [6] 8.05%

CS(=O)(=O)C(C#N)S(C)(=O)=O
inactive: [1] -1.85% | [2] -1.05% | [3] -6.05% | [4] -19.2% | [5] 40.9% | [6] -10.1%

O=C1Nc2ccccc2C1O (stereo not given)
inactive: [1] 7.15% | [2] 3.3% | [3] -37.5% | [4] -17.7% | [5] 11.1% | [6] -4.2%

CN(C)c1ccc(/C=C(\NC(=O)c2ccccc2)C(=O)NC(CC(=O)O)C(=O)O)cc1 (stereo not given)
inactive: [1] 10.2% | [2] 1.45% | [3] 17.9% | [4] 7% | [5] -0.25% | [6] -0.55%

Nc1nc(SCC(=O)c2ccc(F)cc2)sc1C(=O)c1ccc(F)cc1
inactive: [1] -9.75% | [2] 6.9% | [3] 1.4% | [4] 1.3% | [5] -0.9% | [6] 14%

CCCCCc1ccccn1
inactive: [1] 0.9% | [2] 19.1% | [3] -25.4% | [4] -29.3% | [5] 12.1% | [6] -11.2%

CCOc1cc2c(cc1C(C)c1ccc(OCc3ccccc3)cc1)OCO2 (stereo not given)
inactive: [1] 6.55% | [2] 3.55% | [3] 2.7% | [4] 1.25% | [5] -2.1% | [6] -20.1%

O=C1N=C2C=CC=CN2CC1O (stereo not given)
inactive: [1] -0.4% | [2] -11.2% | [3] -7.7% | [4] -13.2% | [5] 11.5% | [6] 15.3%

O=[N+]([O-])C(=C(N1CCCCC1)N1CCCCC1)/C(Cl)=C(\Cl)Br
inactive: [1] -31.5% | [2] 11.2% | [3] 2.7% | [4] -2% | [5] -7.15% | [6] -1.45%

CCOc1nc(N)nc(C)c1N=Nc1ccccc1C
inactive: [1] 18.8% | [2] 18.1% | [3] 5.7% | [4] -12.5% | [5] 12.2% | [6] 15.7%

O=C(CC(C(=O)O)S(=O)(=O)O)Nc1ccc(S(=O)(=O)c2ccc(NC(=O)CC(C(=O)O)S(=O)(=O)O)cc2)cc1 (stereo not given)
inactive: [1] 2.45% | [2] 4.55% | [3] 2.55% | [4] -5.55% | [5] -7.9% | [6] -11.3%

Cn1ccc2c3ccn(C)c3ccc21
inactive: [1] -15.8% | [2] 9.4% | [3] -5.25% | [4] 56.7% | [5] -19.9% | [6] 23.1%

COc1cc2c(cc1C(C)c1ccc(OCc3ccccc3)cc1)OCO2 (stereo not given)
inactive: [1] -1.3% | [2] -1.1% | [3] -8.6% | [4] -13.1% | [5] 0% | [6] 9.65%

Cc1ccc(C(=O)CC(C#N)c2ccccc2)cc1 (stereo not given)
inactive: [1] 25.6% | [2] 17.4% | [3] 13.4% | [4] 18.1% | [5] 5.55% | [6] 12.7%

O=[N+]([O-])c1cccc(C=NC23CC4CC(CC(C4)C2)C3)c1
inactive: [1] -2.15% | [2] 7.45% | [3] -29.6% | [4] 28.7% | [5] 30.1% | [6] -4.15%

COC(=O)C(=O)C(C(C)=O)C(=O)C(=O)Nc1ccc(C)cc1C (stereo not given)
inactive: [1] 19.1% | [2] 14.1% | [3] 1.95% | [4] 15.2% | [5] 26.1% | [6] 17.9%

N#CCCC(CC#N)N1CCN(C(CC#N)CCC#N)CC1 (stereo not given)
inactive: [1] -33.5% | [2] -48.9% | [3] -11.8% | [4] -6.3% | [5] -13.1% | [6] -19.4%

CSC1=NC=C(C#N)C2=NC(c3c(F)cccc3Cl)NN12 (stereo not given)
inactive: [1] 30.3% | [2] 7.65% | [3] 35.3% | [4] 26.2% | [5] 24.6% | [6] 26.8%

NC1=NC(c2ccc(Cl)cc2)N(c2ccc(S(N)(=O)=O)cc2)C(N)=N1 (stereo not given)
inactive: [1] 9.05% | [2] -4.35% | [3] -24.5% | [4] -21.9% | [5] -11.3% | [6] 21.6%

CCN(CC)c1cccc(C(=O)OCCNCC(C)C)c1
inactive: [1] -9.7% | [2] 0.85% | [3] 5.05% | [4] -39.7% | [5] 49.1% | [6] 10.8%

Cc1ccc(C)c(CNC(=O)C2CCCCC2C(=O)O)c1 (stereo not given)
inactive: [1] 9.3% | [2] 33.6% | [3] 37.2% | [4] -0.6% | [5] 34.6% | [6] -3.2%

O=C(O)c1cccc2cnccc12
inactive: [1] -40.6% | [2] -17.6% | [3] -26.9% | [4] 1.3% | [5] -13.3% | [6] -8.7%

O=C1SCC(O)=C1/C=N/Nc1nc2ccccc2o1
inactive: [1] -11.9% | [2] 6.45% | [3] 27.1% | [4] 31.7% | [5] 13.2% | [6] 12.3%

COc1nc(NC2OCC(OC(C)=O)C(OC(C)=O)C2OC(C)=O)c(-c2csc(N)n2)c(=O)n1C (stereo not given)
inactive: [1] -1.9% | [2] -21.9% | [3] -14.6% | [4] 13.6% | [5] -2.3% | [6] 6.85%

CCCCC(O)CNc1ccccc1 (stereo not given)
inactive: [1] -7.4% | [2] 14.7% | [3] 5.7% | [4] -5.75% | [5] 9.65% | [6] 3.75%

CN(C)CCCNC(=O)/C=C\C(=O)O
inactive: [1] 5.8% | [2] 3.9% | [3] 0.15% | [4] -4.9% | [5] 2.6% | [6] -6.15%

COc1cc2c(cc1OC)C(=O)N(c1ccc(OCCN3CCCC3)cc1)C2=O
inactive: [1] -20.7% | [2] -17.9% | [3] 4.7% | [4] 19.4% | [5] 15.8% | [6] -10.4%

COc1ccccc1/C(=N\OCCC(=O)O)c1cccs1
inactive: [1] 2.15% | [2] -0.95% | [3] 5.95% | [4] 0.65% | [5] -1.25% | [6] -51.1%

NS(=O)(=O)c1ccc(NC(=O)/C=C\C(=O)O)cc1
inactive: [1] -15.6% | [2] -27.2% | [3] 17.1% | [4] -1.4% | [5] -4.2% | [6] -9.6%

O=C1/C(=C/c2cccc3ccccc23)CCc2ccc([N+](=O)[O-])cc21
inactive: [1] -34.5% | [2] -23.6% | [3] -49.9% | [4] -23.9% | [5] 20.1% | [6] -15.6%

CCN(CCO)CC(O)Cn1cnc2c(N)ncnc21 (stereo not given)
inactive: [1] 2.35% | [2] -13.6% | [3] -18.1% | [4] 26.6% | [5] -17.3% | [6] 23.4%

CCOC(=O)c1cnc(=O)n(Cc2ccccc2)c1N
inactive: [1] -1.25% | [2] 0.65% | [3] 10.9% | [4] 0.45% | [5] 0.35% | [6] -8.15%

COc1cc(C=O)c(-c2cc(OC)c(OC)cc2C=O)cc1OC
inactive: [1] 5.9% | [2] -6.65% | [3] -8.8% | [4] 0.2% | [5] -12.4% | [6] -2.15%

CN(C)c1ccc(C=C2C(=O)OC(C)(C)OC2=O)cc1Br
inactive: [1] 1.55% | [2] -13.8% | [3] -4.1% | [4] 32% | [5] -17.6% | [6] 10.7%
